From PubChem BioAssay
Calls of active or inactive are those of the source. Unless noted, how the calls were made is not given here.

How the values were obtained:
[1] = tested on: XIP peptide (Xip251-270) binding; assay: small-molecule binders of XIP peptide, primary screen, biochemical, small-molecule microarray, fluorescence 635/667 nm, 0.1 µg/mL protein (AID 1182); details: fluorescent protein binding, 635 nm, higher = more signal, called active from +8 up or from −8 down
XIP peptide (Xip251-270) = assay: small-molecule binders of XIP peptide, primary screen, biochemical, small-molecule microarray, fluorescence 635/667 nm, 0.5 µg/mL protein (AID 1183); details: small-molecule microarray binding, fluorescence 635 nm; higher = more signal
[2] = Plasmodium falciparum growth inhibition, primary screen, strain 3D7, DAPI fluorescence, 100 nL (AID 1184);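 further: parasites grown inside human red blood cells in medium with human serum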; details: P. falciparum 3D7 growth, 3 d, higher = more signal
[3] = target: Homeobox protein Hox-A13 (Mus musculus) (UniProt Q62424); assay: inhibitors of HoxA13-DNA binding, primary screen, biochemical, fluorescence polarization, labeled oligonucleotide (AID 1185); details: 15 min, higher = more signal, called active from +8 up or from −8 down
[4] = inhibitors of hydroxyurea-induced Chk1 phosphorylation, primary screen, imaging, HeLa, phospho-Chk1 antibody, percent positive cells (AID 1186); details: hydroxyurea-induced phospho-Chk1 immunofluorescence imaging, higher = more signal
[5] = inhibitors of hydroxyurea-induced Chk1 phosphorylation, primary screen, imaging, HeLa, phospho-Chk1 nuclear intensity (AID 1187); details: hydroxyurea-induced phospho-Chk1 immunofluorescence imaging, higher = more signal

Homeobox protein Hox-A13 (Mus musculus), sequence (Q62424 whole entry, looked up): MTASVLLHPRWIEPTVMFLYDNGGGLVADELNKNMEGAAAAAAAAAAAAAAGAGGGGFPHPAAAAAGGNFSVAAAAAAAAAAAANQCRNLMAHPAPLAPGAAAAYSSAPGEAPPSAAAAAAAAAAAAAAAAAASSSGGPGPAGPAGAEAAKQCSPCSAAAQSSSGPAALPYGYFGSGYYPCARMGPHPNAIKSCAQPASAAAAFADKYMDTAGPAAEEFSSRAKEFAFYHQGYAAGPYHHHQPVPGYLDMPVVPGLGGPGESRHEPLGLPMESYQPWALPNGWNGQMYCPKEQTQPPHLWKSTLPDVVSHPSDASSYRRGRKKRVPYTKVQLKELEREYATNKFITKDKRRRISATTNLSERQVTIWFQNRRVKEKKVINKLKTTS

Row | SMILES | composite z-score [1] | composite z-score (XIP peptide (Xip251-270)) | z-score [2] | z-score [3] | z-score [4] | z-score [5]
1 | O=C1O[C@@H](c2ccccc2)[C@@H](c2ccccc2)N2[C@@H](c3ccc(O)cc3)[C@]3(C(=O)Nc4ccc(C#CC5=CCCCC5)cc43)[C@@H](C(=O)N3CCN(c4ncccn4)CC3)[C@H]12 | -0.168 (inactive) | 0.657 | -1.97 | 0.676 (inactive) | -0.0981 (inactive) | -0.0223 (inactive)
2 | COc1cc2c(cc1OC)CN(C(=O)[C@H]1[C@@H]3C(=O)O[C@@H](c4ccccc4)[C@@H](c4ccccc4)N3[C@@H](c3ccc(OCCO)cc3)[C@]13C(=O)Nc1ccc(C#CC4(O)CCCCCC4)cc13)CC2 | 0.63 (inactive) | 0.803 | -1.88 | 2.98 (inactive) | -0.647 (inactive) | -1.2 (inactive)
3 | C=CCN1Cc2ccccc2C[C@@]2(N=C(c3ccc(OCCCO)cc3)O[C@H]2c2ccccc2)C1=O | 0.247 (inactive) | 0.691 | -2.09 | -3.98 (inactive) | -0.468 (inactive) | -0.399 (inactive)
4 | COc1ccc(C(O)C2C=CC3C(=O)N(Cc4ccccc4)C(=O)C3N2n2cnnc2)c2ccccc12 (centres undefined) | 1.09 (inactive) | 0.537 | -1.05 | -1.49 (inactive) | -0.525 (inactive) | -0.966 (inactive)
5 | C[C@@H](OCc1ccccc1)C1NC(=O)[C@@]23C(=O)N[C@@H](Cc4ccccc4)C2[C@H](C)[C@@]2(C)O[C@H]2C3/C=C/C/C=C\CNC(=O)CNC1=O (some centres undefined) | -0.153 (inactive) | -0.796 | -0.748 | -7.11 (inactive) | 0.631 (inactive) | 0.734 (inactive)
6 | CN(C)C(=O)[C@@]1(Cc2ccccc2N=[N+]=[N-])COC(c2ccc(OCCCO)cc2)=N1 | 0.472 (inactive) | 0.605 | -1.8 | -5.84 (inactive) | -0.408 (inactive) | -0.362 (inactive)
7 | C=CCOC(=O)[C@H]1[C@@H]2C(=O)O[C@@H](c3ccccc3)[C@@H](c3ccccc3)N2[C@@H](c2ccc(OCCOC(=O)[C@H]3C[C@H]4C(=O)N[C@@H](CCCC[N+](C)(C)C)C(=O)N4[C@H]3c3cccc(OCCO)c3)cc2)[C@]12C(=O)Nc1ccc(I)cc12 | 0.261 (inactive) | 0.617 | -1.87 | 1.47 (inactive) | -0.714 (inactive) | -0.783 (inactive)
8 | COC(=O)[C@@]1(Cc2ccc(OC)cc2)[C@H]2c3cc(C(=O)N4CCCC4)n(CCc4cc5ccccc5[nH]4)c3C[C@H]2CN1C(=O)c1ccccc1 | 1.64 (inactive) | 0.685 | -1.66 | -1.91 (inactive) | -0.203 (inactive) | -0.0973 (inactive)
9 | C[C@H]1C2=C3C(CC[C@H]4C(OCc5ccc(F)cc5C(F)(F)F)OC[C@](C)([C@@H]34)N(C(=O)OC(C)(C)C)C2)C2COC(=O)OCC21 (some centres undefined) | 0.172 (inactive) | 0.551 | -0.121 | -3.49 (inactive) | 0.671 (inactive) | 0.439 (inactive)
10 | COC(=O)[C@@]1(Cc2ccccc2)[C@H]2c3cc(C(=O)N4CCCC4)[nH]c3C[C@H]2CN1C(=O)c1ccccc1 | 0.282 (inactive) | 0.659 | -0.0756 | -1.8 (inactive) | 1.1 (inactive) | 1.21 (inactive)
11 | CCOC(=O)C[C@H]1[C@H](OC(=O)c2ccc(-c3ccccc3)cc2)[C@@H](NC(=O)c2ccc3ccccc3n2)c2cc(OCCCO)ccc2N1C(=O)c1ccccc1 | -0.0549 (inactive) | 0.266 | -1.1 | -2.05 (inactive) | 0.188 (inactive) | 0.16 (inactive)
12 | C=CCNC(=O)[C@@H]1[C@H]2C(=O)O[C@H](c3ccccc3)[C@H](c3ccccc3)N2[C@H](c2ccc(OCCO)cc2)[C@@]12C(=O)N(C(=O)OCCOC)c1ccc(C#CC3=CCCCC3)cc12 | 0.0094 (inactive) | 0.659 | -2.19 | 0.713 (inactive) | 0.201 (inactive) | 0.474 (inactive)
13 | COC1(C)CN(Cc2ccccc2Br)[C@H](/C=C/c2ccccc2)[C@H](Cc2ccccc2)O1 (some centres undefined) | -0.181 (inactive) | -0.13 | 0.502 | 0.471 (inactive) | -1.6 (inactive) | -2.34 (inactive)
14 | CN1C(=O)C2C=CC(C(O)C3CCCCC3)N(N3CCCCC3)C2C1=O (centres undefined) | 0.269 (inactive) | 0.803 | -0.151 | -3.82 (inactive) | 0.796 (inactive) | 0.332 (inactive)
15 | CN1C(=O)C2C=CC(C(O)Cc3ccccc3)N(N(c3ccccc3)c3ccccc3)C2C1=O (centres undefined) | -0.072 (inactive) | 0.645 | -0.077 | -2.48 (inactive) | 0.077 (inactive) | -0.0628 (inactive)
16 | CCOC(=O)C1=CC[C@@H](c2ccc([N+](=O)[O-])cc2)N(S(=O)(=O)c2ccc(C)cc2)[C@H]1c1ccccc1 | 0.353 (inactive) | 0.552 | -1.41 | 2.35 (inactive) | -0.137 (inactive) | -0.3 (inactive)
17 | COCCOC(=O)N1C(=O)[C@@]2(c3cc(C#CC4(O)CCCCCC4)ccc31)[C@H](C(N)=O)[C@H]1C(=O)O[C@H](c3ccccc3)[C@H](c3ccccc3)N1[C@@H]2c1ccccc1OCCO | -0.0203 (inactive) | 0.792 | -2.19 | -1.56 (inactive) | 0.276 (inactive) | 0.217 (inactive)

Row | SMILES | composite z-score [1] | composite z-score (XIP peptide (Xip251-270)) | z-score [2] | z-score [3] | z-score [4] | z-score [5]
18 | O=C1c2ccccc2[C@](Cc2ccccc2I)(C(=O)NCc2ccccc2)[C@H](c2ccc(CO)cc2)N1C1CCCCC1 | 0.353 (inactive) | 0.713 | -1.34 | -2.27 (inactive) | -0.353 (inactive) | -0.12 (inactive)
19 | CC(C)CNC(=O)[C@@]1(c2ccc([N+](=O)[O-])cc2)CC(=O)N(C2CCCCC2)[C@@H]1c1ccc(CO)cc1I | 0.551 (inactive) | 0.792 | -0.923 | -4.89 (inactive) | 0.093 (inactive) | -0.208 (inactive)
20 | CCCCC(CC)C(O)C1C=CC2C(=O)N(c3ccccc3)C(=O)C2N1Nc1ccc([N+](=O)[O-])cc1 (centres undefined) | 0.389 (inactive) | 0.624 | 0.0352 | -3.6 (inactive) | 0.332 (inactive) | -0.383 (inactive)
21 | COc1cc2c(cc1OC)CN(C(=O)[C@H]1[C@@H]3C(=O)O[C@@H](c4ccccc4)[C@@H](c4ccccc4)N3[C@@H](c3ccc(OCCO)cc3)[C@]13C(=O)Nc1ccc(C#CCCO)cc13)CC2 | 0.527 (inactive) | 0.692 | -2.06 | 1.96 (inactive) | 0.0312 (inactive) | 0.157 (inactive)
22 | CCCC=C(CCC)[C@@H](NP(=O)(c1ccccc1)c1ccccc1)c1ccc(C(F)(F)F)cc1 | -0.185 (inactive) | 0.258 | -0.591 | -1.19 (inactive) | 0.272 (inactive) | -0.0984 (inactive)
23 | O=C(CCCCCCC(=O)Nc1ccccc1)N/N=C/c1ccccc1 | -0.531 (inactive) | -0.57 | 1.01 | 0.458 (inactive) | -0.156 (inactive) | -0.425 (inactive)
24 | COc1ccc(C(O)C2C=CC3C(=O)N(c4ccccc4)C(=O)C3N2Nc2ccccc2)cc1OCc1ccccc1 (centres undefined) | 0.0123 (inactive) | 0.713 | -0.0742 | -1.8 (inactive) | 0.302 (inactive) | -0.156 (inactive)
25 | NC(=O)NCC#Cc1ccc2c(c1)[C@]1(C(=O)N2)[C@H](c2ccc(O)cc2)N2[C@H](c3ccccc3)[C@H](c3ccccc3)OC(=O)[C@H]2[C@@H]1C(=O)Nc1nc2ccccc2s1 | 0.541 (inactive) | 0.453 | 0.364 | 0.608 (inactive) | -0.275 (inactive) | 0.0338 (inactive)
26 | O=C1NCC(=O)N2[C@@H]1C[C@@H](C(=O)O)[C@H]2c1ccc(O)cc1 | 1.26 (inactive) | 0.665 | 0.489 | -1.91 (inactive) | 0.0155 (inactive) | 0.0565 (inactive)
27 | C=C[C@@H](C)[C@H](OC(=O)Nc1ccc(SC)cc1)c1ccc(OCCO)cc1 | 0.263 (inactive) | -0.0795 | -0.005 | -4.89 (inactive) | -0.405 (inactive) | 0.433 (inactive)
28 | CC[C@H]1C2=C3C(CC[C@H]4C(OCc5ccc(F)cc5C(F)(F)F)OC[C@](C)([C@@H]34)N(C(=O)OC(C)(C)C)C2)C2COC(=O)OCC21 (some centres undefined) | 3.17 (inactive) | 0.393 | -0.749 | -3.54 (inactive) | 1.23 (inactive) | 0.722 (inactive)
29 | COc1cc(CO)cc(I)c1O[C@H]1C=C(C(=O)NCCO)C[C@@H](NCc2ccccc2F)[C@@H]1O | -0.346 (inactive) | 0.481 | -2.98 | -7.62 (inactive) | -0.24 (inactive) | 0.959 (inactive)
30 | CCOC(=O)C[C@H]1[C@H](OC(=O)c2ccc(C(=O)c3ccccc3)cc2)[C@@H](NC(=O)c2ccc3ccccc3c2)c2cc(OCCCO)ccc2N1C(=O)c1ccccc1 | 1.39 (inactive) | 0.444 | 1.45 | -0.683 (inactive) | 0.451 (inactive) | 0.0368 (inactive)
31 | COc1ccc(C(O)C2C=CC3C(=O)N(C)C(=O)C3N2N2CCCCC2)cc1 (centres undefined) | 0.568 (inactive) | 0.37 | -0.0513 | -4.16 (inactive) | -1.52 (inactive) | -1.31 (inactive)
32 | COCCOC(=O)N1C(=O)[C@@]2(c3cc(C#Cc4ccc(OC)cc4)ccc31)[C@H](C(=O)N1CCCCCCC1)[C@H]1C(=O)O[C@H](c3ccccc3)[C@H](c3ccccc3)N1[C@@H]2c1ccc(O)cc1 | 1.73 (inactive) | 0.669 | -2.31 | 2.16 (inactive) | -0.29 (inactive) | -0.537 (inactive)
33 | C=C(COC)/C(=C/C[C@@H](OC(=O)c1ccncc1)c1cccc(OCCO)c1)c1cnc2ccccc2c1 | 0.482 (inactive) | 0.763 | -2.79 | -5.6 (inactive) | 0.594 (inactive) | 0.376 (inactive)
34 | CCOC(=O)C[C@H]1[C@H](OC(=O)c2ccccc2-c2ccccc2)[C@@H](NC(=O)c2ccc3ccccc3n2)c2cc(OCCCO)ccc2N1C(=O)c1ccc2ccccc2n1 | 0.123 (inactive) | 0.309 | -0.456 | -1.53 (inactive) | -0.492 (inactive) | -0.588 (inactive)
